From PubChem BioAssay come the findings set out here.

Structures are written as SMILES. Where “and” joins values, the source holds several entries; their conditions need not be identical. Equal entries are not always repeated. Calls of active or inactive are those of the source.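 Rule for the calls, unless noted: active = thallium flux through the channel raised or lowered by more than 3 SD from vehicle-only wells, actives on both sides; inactive = the rest.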

Assay [1] is described as follows: P. berghei load reduction in hepatocytes – cell-based, HepG2, luciferase luminescence, HepG2 viability, primary screen (AID 624349; in the data active = parasite load remaining mostly below about 12%, no sharp cut-off; inactive = mostly above about 10%;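 note: 100% = mean of DMSO negative control wells on the same plate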). As to conditions: P. berghei liver stage in HepG2, luciferase luminescence, concentration not given here; parasite load remaining: stronger effect = lower value; viability: measured here: HepG2 viability without parasites.
A short description of assay [2]: signal quenchers or enhancers, Cy5 substrate/SSB – biochemical, NIH Clinical Collection, E. coli SSB, artefact control for HCV NS3 helicase inhibitor project (AID 743268; call rule not given here). As to conditions: Cy5-oligo bound E. coli SSB, fluorescence interference.
The test system of assay [3] is Hepatitis C virus NS3 helicase. In words: blockers of NS3h binding to DNA – biochemical, fluorescence polarization, NIH Clinical Collection, primary screen (AID 743270; call rule not given here). As to conditions: NS3 helicase binding to Cy5-dT15 DNA, stronger effect = higher value, concentration not given here. (Polarisation of emitted light reports the rotation of a fluorescent probe.)
Assay [4] has as its target Single-stranded DNA-binding protein (Escherichia coli (strain K12)) (UniProt P0AGE0). In words: SSB-ssDNA binding inhibitors – biochemical, fluorescence polarization, NIH Clinical Collection, counter-screen for HCV NS3 helicase inhibitor project (AID 743271; in the data active = inhibition above about 28%). As to conditions: E. coli SSB-DNA binding, stronger effect = higher value, concentration not given here.
Assay [5] can be described thus: compounds distorting NS3 helicase fluorescence signal – biochemical, NIH Clinical Collection, artefact control for HCV NS3 helicase inhibitor project (AID 743272; call rule not given here;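 note: HCV NS3 helicase with a Cy5 labelled single stranded DNA probe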). As to conditions: fluorescence interference counterscreen, HCV NS3 helicase assay; stronger effect = lower value. For orientation: The purpose of a counterscreen is to sort out artefacts and off-target activity.
The nature of assay [6]: modulation of C. elegans fzo-1 (AID 1259413; call rule not given here;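 note: fzo-1 mutant C. elegans worms in liquid wells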). The conditions noted are these: C. elegans fzo-1 modulator screen, mean read-out; stronger effect = higher value.
Assay [7] is described as follows: viability loss with induced miR-34 in A549 – imaging, A549 dox-inducible miR-34, nuclei and caspase counts, primary screen (AID 1347080;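 active = compounds whose cell count with miR-34 switched on is under 0.7 times the count with it off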). As to conditions: A549 miR-34 inducible, Hoechst nuclei count, 48 h.
A short description of assay [8]: galactose survival enhancers in mitochondrial complex I cybrids – cell-based, galactose medium, ATP luminescence, primary screen (AID 1645843;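 active = z-score of at least 1.8 in each of two replicates, scored against plate mean and spread of sample wells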;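 note: positive z means more ATP and so rescue of galactose-driven cybrid death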). As to conditions: complex I mutant cybrid cells, 72 h, stronger effect = higher value.
Another assay concerns F380Y. As to the kind of experiment: BK channel mutant inhibitors and activators – cell-based, U2OS BacMam, thallium flux, beta subunits, selectivity assay, profiling panel (AID 1259406).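 Note: initial slope of Thallos dye fluorescence rise after thallium is added; log ratio against the mean of 0.3% DMSO vehicle wells on the same plate.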 The conditions noted are these: U2OS BacMam BK variants, at 30 µM.
For a further assay, the system named is F380Y/beta1. The assay is described as above. The conditions noted are these: U2OS BacMam BK variants, at 30 µM.
For the next assay, the system named is F380Y/beta2Delta. Described as above. The conditions noted are these: U2OS BacMam BK variants, at 30 µM.
The test system of another assay is F380Y/beta4. The description is as above. As to conditions: U2OS BacMam BK variants, at 30 µM.
The target of assay [9] is Calcium-activated potassium channel subunit alpha-1 (Homo sapiens) + Leucine-rich repeat-containing protein 26 (Homo sapiens) (UniProt Q12791+Q2I0M4). The assay is described as above. As to conditions: U2OS BacMam BK variants, F380Y/Slo1WT/gamma1, at 30 µM.
For another assay, the system named is R275C. Described as above. As to conditions: U2OS BacMam BK variants, at 30 µM.
For the next assay, the system named is R275C/beta1. Described as above. As to conditions: U2OS BacMam BK variants, at 30 µM.
The test system of the next assay is R275C/beta2Delta. Described as above. The conditions noted are these: U2OS BacMam BK variants, at 30 µM.
For the next assay, the system named is R275C/beta4. The description is as above. As to conditions: U2OS BacMam BK variants, at 30 µM.
For the next assay, the system named is R275C/Slo1WT/beta2. The description is as above. As to conditions: U2OS BacMam BK variants, at 30 µM.
The test system of assay [10] is Neuropilin-2 / VEGF-C interaction (human). As to the kind of experiment: small molecules blocking Neuropilin-2/VEGF-C interaction – biochemical, microplate binding format, z-score (AID 743281; call rule not given here). The conditions noted are these: microplate NRP2/VEGF-C binding assay; stronger effect = lower value.
Assay [11] is described as follows: MELAS cybrid and Rieske KO viability enhancers – cell-based, MELAS cybrids, Rieske KO mouse fibroblasts, CellTiter-Glo, primary screen (AID 1508586;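 active = mean z-score across replicates of 1.96 or higher in either the MELAS or the Rieske mutant cell line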;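 note: z relative to plate mean and SD of compound and empty wells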). As to conditions: low glucose.
Where [12] appears, read: stronger effect = lower value, cell number ratio, induced over uninduced.
The mark [13] stands for this setting: measured here: relative caspase fold change +Dox/-Dox.
[14] abbreviates: measured here: total cells with miR-34 induction, stronger effect = lower value.
Setting [15] is: measured here: total cells without miR-34 induction.
The mark [16] stands for this setting: MELAS cybrid survival, CellTiter-Glo 48 h, stronger effect = higher value.
Where [17] appears, read: Rieske KO mouse fibroblast survival, CellTiter-Glo 72 h.

Sequence of Calcium-activated potassium channel subunit alpha-1 (Homo sapiens) + Leucine-rich repeat-containing protein 26 (Homo sapiens) (Q2I0M4 whole entry, looked up, one chain of several): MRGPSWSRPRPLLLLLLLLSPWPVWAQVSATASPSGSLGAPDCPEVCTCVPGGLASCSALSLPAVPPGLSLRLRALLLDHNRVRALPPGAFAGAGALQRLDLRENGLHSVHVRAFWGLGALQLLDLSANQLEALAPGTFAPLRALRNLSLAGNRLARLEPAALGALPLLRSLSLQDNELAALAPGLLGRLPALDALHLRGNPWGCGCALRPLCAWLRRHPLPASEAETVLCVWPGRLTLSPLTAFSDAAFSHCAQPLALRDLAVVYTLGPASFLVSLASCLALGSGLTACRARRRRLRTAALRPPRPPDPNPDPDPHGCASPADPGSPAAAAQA

In the case of `CCOC(=O)CCC(=O)OC1C(OC2C(C)C(OC3CC(C)(OC)C(O)C(C)O3)C(C)C(=O)OC(CC)C(C)(O)C(O)C(C)C(=O)C(C)CC2(C)O)OC(C)CC1N(C)C` (centres undefined), the parasite load remaining in [1] was 56% (inactive). Further, in assay [1], the viability (in general, a read-out of living cells in per cent, often relative to untreated cells) was 94.7%. The results for the fluorescence ratio in assay [2] and in [5] were 1.07 (inactive) and 0.98 (inactive), respectively. Further, the figures for the inhibition in [3] and in assay [4] were 0.45% (inactive) and 0.29% (inactive), respectively. Further, the mean signal in assay [6] is 242 (inactive). For the same compound, the results for the fold change in assay [7] (setting [12]) and in [7] (setting [13]) were 0.96 (inactive) and 1.93, respectively. The cell count came out at 10400 in [7] (setting [14]) and 10900 in [7] (setting [15]). Further, the z-score in assay [8] was 0.77 (inactive). The log fold change Tl+ flux with F380Y is -0.00772 (inactive); in the assay on F380Y/beta1, 0.06 (inactive); in the assay with F380Y/beta2Delta, -0.0119 (inactive); in the assay with F380Y/beta4 it was -0.0302 (inactive); in assay [9], -0.0035 (inactive); in the assay on R275C it was -0.135 (active). The log fold change Tl+ flux was 0.019 (inactive) with R275C/beta1, -0.0301 (inactive) with R275C/beta2Delta, -0.00612 (inactive) with R275C/beta4 and 0.000174 (inactive) in the assay on R275C/Slo1WT/beta2.
With `CCCCc1nc(Cl)c(CO)n1Cc1ccc(-c2ccccc2-c2nnn[nH]2)cc1`, the parasite load remaining in assay [1] was 81.8% (inactive) and 40.5% (inactive). Further, the viability in [1] was 76.8% and 103%. The values for the fluorescence ratio in assay [2] and in [5] were 1.01 (inactive) and 0.93 (inactive), respectively. Moreover, the inhibition – broadly, the drop in the measured response relative to a control, in per cent – in assay [3] is -1.19% (inactive); in assay [4] it was 2.21% (inactive). Further, the z-score in [10] is -0.132 (inactive); in assay [11] (setting [16]), -0.447 (inactive); in assay [11] (setting [17]), -1.13; in assay [8], 0.965 (inactive) and 0.025 (inactive). Also, the mean signal in assay [6] is 250 (inactive). Also, the fold change in assay [7] (setting [12]) is 0.917 (inactive) and 0.788 (inactive); in [7] (setting [13]), 2.6 and 1.84. The cell count in assay [7] (setting [14]) is 9420 and 8200; in assay [7] (setting [15]) it was 10300 and 10400. For the same compound, the log fold change Tl+ flux in the assay on F380Y was -0.0174 (inactive); in the assay with F380Y/beta1, 0.0224 (inactive); in the assay on F380Y/beta2Delta, -0.000818 (inactive); in the assay on F380Y/beta4 it was 0.0154 (inactive); in assay [9], 0.0245 (inactive); with R275C it was -0.0209 (inactive). The log fold change Tl+ flux is 0.00988 (inactive) in the assay on R275C/beta1, 0.0215 (inactive) in the assay with R275C/beta2Delta, 0.039 (inactive) with R275C/beta4 and -0.0136 (inactive) in the assay with R275C/Slo1WT/beta2.
`O=C(NC(CO)C(O)c1ccc([N+](=O)[O-])cc1)C(Cl)Cl` (centres undefined): the parasite load remaining in assay [1] is 48.8% (inactive). The viability in assay [1] is 87.3%. Moreover, the fluorescence ratio in assay [2] was 0.1 (active); in [5] it was 1.03 (inactive). The inhibition in assay [3] is -4.09% (inactive); in assay [4], 4.1% (inactive). The mean signal in [6] was 263 (inactive). Besides, the fold change in [7] (setting [12]) was 0.967 (inactive) and 0.86 (inactive); in assay [7] (setting [13]), 1.3 and 1.21. Moreover, the cell count in assay [7] (setting [14]) was 7650 and 7730; in assay [7] (setting [15]), 7910 and 8980. The values for the z-score in assay [11] (setting [16]), in assay [11] (setting [17]) and in assay [8] were -0.304 (inactive), 0.499 and 0.48 (inactive), respectively. Also, the log fold change Tl+ flux is -0.0332 (inactive) in the assay on F380Y; 0.0194 (inactive) in the assay on F380Y/beta1; -0.0071 (inactive) in the assay on F380Y/beta2Delta; 0.000156 (inactive) in the assay with F380Y/beta4; 0.0379 (inactive) in [9]; -0.0175 (inactive) in the assay on R275C. In addition, the log fold change Tl+ flux in the assay with R275C/beta1 is -0.0341 (inactive); in the assay with R275C/beta2Delta it was -0.00719 (inactive); in the assay with R275C/beta4 it was 0.0483 (inactive); with R275C/Slo1WT/beta2, 0.0603 (inactive).
Regarding `COc1cc(C[C@@H](CO)[C@H](CO)Cc2ccc(O)c(OC)c2)ccc1O`, the parasite load remaining in assay [1] is 74.6% (inactive). Besides, the viability in [1] worked out at 77.7%. Also, the fluorescence ratio is 0.93 (inactive) in [2] and 0.88 (inactive) in [5]. The inhibition in assay [3] was -1.09% (inactive); in assay [4] it was 3.54% (inactive). Also, in assay [10], the z-score was 0.125 (inactive). The mean signal in assay [6] was 248 (inactive). The log fold change Tl+ flux in the assay with F380Y is 0.00354 (inactive); with F380Y/beta1 it was 0.0295 (inactive); in the assay with F380Y/beta2Delta it was 0.0145 (inactive); in the assay on F380Y/beta4, 0.00227 (inactive); in [9] it was 0.0262 (inactive); in the assay with R275C, -0.00612 (inactive). For the same compound, the log fold change Tl+ flux in the assay with R275C/beta1 was -0.00624 (inactive); with R275C/beta2Delta it was -0.0204 (inactive); in the assay with R275C/beta4, -0.0506 (inactive); in the assay with R275C/Slo1WT/beta2 it was 0.0317 (inactive).
